# Test results taken from PubChem BioAssay AID1508622 (National Center for Advancing Translational Sciences (NCATS), 2021).
# Calls of active or inactive are those of the source. Calls come from the whole dose curve; as a rule, active = well fitted activation curve with a large enough effect; inconclusive = small, poorly fitted or top-dose-only effect; inactive = no such curve, though single readings can be large or run the other way.
# Assay: Confirmatory qHTS for Identification of Small Molecule Activators of Huntingtin-Antisense Promoter Activity
# Details: HEK293 HTT-AS promoter firefly luciferase reporter, 24 h; series mostly up to 57.5 µM; activity change, positive = activation: at the top concentration
# From the text: Assay Provider: Russell L. Margolis M.D.
# Department Neurology, Johns Hopkins University School of Medicine, Baltimore, MD
# Huntington's Disease (HD) is a neurodegenerative disorder caused by a CAG repeat expansion in exon 1 of huntingtin (HTT). While there are currently no disease-modifying treatments for HD, recent efforts have focused on development of nucleotide-based therapeutics to lower HTT expression. As an alternative to siRNA or oligonucleotide methods, we hypothesized that suppression of HTT expression might be accomplished by small molecules that either (1) directly decrease HTT expression by suppressing HTT promoter activity or (2) indirectly decrease HTT expression by increasing the promoter activity of HTT-AS, the gene antisense to HTT that appears to inhibit expression of HTT.
# We developed and employed a high throughput screen for modifiers of HTT and HTT-AS promoter activity using luminescent reporter HEK293 cells; of the 52,041 compounds tested, we identified 898 replicable hits. We used a rigorous stepwise approach to assess compound toxicity and the capacity of the compounds to specifically lower huntingtin protein in 5 different cell lines, including HEK293 cells, HD lymphoblastoid cells, mouse primary neurons, HD iPSCs differentiated into cortical-like neurons, and HD hESCs. We found no compounds which were able to lower huntingtin without lowering cell viability in all assays, though the potential efficacy of a few compounds at non-toxic doses could not be excluded.
# SEQUENCE No. (1, 2, 3, etc.); […] (e.g., Cells, Incubation, Reagent, etc.); VALUE and DESCRIPTION.
# 1; Reagent; 4 uL; 2,500 Hek293 luciferase reporter cells per wells
# 3; Compound; 23 nL; Control inhibitor / compound library
# 5; Reagent; 2.5 uL; Firefly Luc reagent; Dual-Glo Luciferase Reporter Assay System (Promega)
# 6; Time; 10 min; room temperature incubation
# 7; Detection; Luminescence; FLuc
# NOTES (numbers refer to sequence above)
# 1; High-throughput screening, measuring luminescence from a Hek293 luciferase reporter, was performed in 1,536 well white-walled tissue-culture treated plates. 2,500 cells were plated in 4 uL of Opti-MEM per well using a Multidrop Combi Reagent Dispenser (ThermoFisher).
# 2; Assay plates were cultured for 24 hours.
# 3; Control inhibitor (PTC124; final concentration of 50 uM) and compound library (at final concentrations of 460 nM - 57.5 uM) were added to the assay plate using the Kalypsis Pintool Robotic System equipped with 1536 pinheads.
# 4; Cells were then incubated for 24 hours at 37C prior to luminescence measurements.
# 5; In all cases, luminescence was measured using the Dual-Glo Luciferase Reporter Assay System (Promega) following the manufacturer's instructions.
# 6; Room temperature incubation.
# 7; Luminescence signal was obtained using the PerkinElmer ViewLux plate reader. Results were normalized to vehicle control (0% activity) and zero RLU (-100% activity).
row,Compound,"activity change, positive = activation"
1,CC(C)(O)C=CC(=O)[C@](C)(O)[C@H]1[C@H](O)C[C@]2(C)[C@@H]3CC=C4[C@@H](C=C(O)C(=O)C4(C)C)[C@]3(C)C(=O)C[C@@]12C,-94.1% (inactive)
2,N#Cc1ccccc1NC(=O)c1cccn(Cc2ccccc2)c1=O,-45.2% (inactive)
3,Nc1c(C(=O)Nc2ccc(Cl)c(C(F)(F)F)c2)sc2nc3c(cc12)N1CCC3CC1,-91.5% (inactive)
4,O=C(N[C@H]1CN2CCC1CC2)c1ccc(Cl)cc1,-6.33% (inactive)
5,Cc1ccc(-n2c(/C=C/c3ccc(Br)s3)nc3ccccc3c2=O)cc1,-11.2% (inactive)
6,CCN(CC)C(=O)N[C@@H]1C=C2c3cccc4[nH]cc(c34)C[C@@H]2N(C)C1,-9.95% (inactive)
7,O=c1c2ccccc2nc(/C=C/c2cccc3ccccc23)n1-c1ccccc1Cl,-10.9% (inactive)
8,Cc1cccc(-n2c(/C=C\c3cccc(Br)c3)nc3ccccc3c2=O)c1,-4.07% (inactive)
9,CCCOc1ccc(C2SCC(=O)Nc3c2c(C)nn3-c2cccc(C)c2)cc1OC (configuration not stated),-25.4% (inactive)
10,COc1ccc(-n2c(/C=C\c3ccccc3F)nc3ccccc3c2=O)cc1OC,-15.9% (inactive)
11,COC(=O)c1ccc(NC(=O)c2cccn(Cc3ccccc3C)c2=O)cc1,-84.1% (inactive)
12,Cc1cc(-n2c(/C=C/c3ccc(Br)s3)nc3ccccc3c2=O)ccc1Br,-10.7% (inactive)
13,CCN(CC)C(=O)c1ccc(NC(=O)CCn2nc(-c3ccc(Cl)cc3)c3ccccc3c2=O)cc1,-34.6% (inactive)
14,CC(C)N[C@@H]1CCn2c(=O)[nH]c3cccc(c32)[C@@H]1O,-4.14% (inactive)
15,CSc1ccc(CN2CCN(C(=O)COc3cccc(C)c3)CC2)cc1,-83.9% (inactive)
16,O=c1c2ccccc2nc(/C=C\c2ccc(F)cc2)n1-c1ccccc1F,-17% (inactive)
17,CCOc1ccc(NC(=O)c2cccn(Cc3cccc(Cl)c3)c2=O)cc1,-91.2% (inactive)
18,COc1cccc(C2SCC(=O)Nc3c2c(C)nn3-c2ccc(C)c(Cl)c2)c1OC (configuration not stated),-31.6% (inactive)
19,Cc1ccccc1Cn1cccc(C(=O)Nc2nc3ccccc3s2)c1=O,-57.1% (inactive)
20,CCCCc1ccc(NC(=O)c2cccn(Cc3ccc(Cl)cc3)c2=O)cc1,-94.5% (inactive)
21,CCOC(=O)c1ccc(NC(=O)c2cccn(Cc3ccccc3F)c2=O)cc1,-95.2% (inactive)
22,Cc1ccc(-n2c(/C=C\c3ccc(F)c(F)c3)nc3ccccc3c2=O)c(C)c1,-7.94% (inactive)
